The source of these data is PubChem BioAssay AID2588 (National Center for Advancing Translational Sciences (NCATS), 2010).

Inconclusive results are not listed. Entries that show only a call come without a potency. The source made the active and inactive calls. Calls come from the whole dose curve; as a rule, active = well fitted inhibition curve with a large enough effect; inconclusive = small, poorly fitted or top-dose-only effect, or effect the other way; inactive = flat fitted curve, though single readings scatter.

Sequence of Lysosomal acid glucosylceramidase (Homo sapiens) (P04062 whole entry, looked up): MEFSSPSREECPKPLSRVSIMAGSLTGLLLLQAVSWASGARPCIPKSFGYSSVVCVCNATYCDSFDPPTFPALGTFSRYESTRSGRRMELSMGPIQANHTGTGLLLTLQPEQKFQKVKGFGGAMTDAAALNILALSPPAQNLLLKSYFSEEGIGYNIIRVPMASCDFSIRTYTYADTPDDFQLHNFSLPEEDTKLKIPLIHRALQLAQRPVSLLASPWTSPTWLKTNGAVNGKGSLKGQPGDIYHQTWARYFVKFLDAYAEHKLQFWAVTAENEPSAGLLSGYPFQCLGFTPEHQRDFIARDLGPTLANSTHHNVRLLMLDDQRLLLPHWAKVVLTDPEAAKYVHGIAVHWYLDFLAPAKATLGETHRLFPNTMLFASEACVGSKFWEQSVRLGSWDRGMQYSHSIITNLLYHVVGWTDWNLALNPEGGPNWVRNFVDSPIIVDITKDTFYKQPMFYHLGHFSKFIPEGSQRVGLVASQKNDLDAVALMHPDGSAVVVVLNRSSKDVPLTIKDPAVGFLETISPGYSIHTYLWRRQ

The experiment has as its target Lysosomal acid glucosylceramidase (Homo sapiens) (UniProt P04062). Description: qHTS Assay for Inhibitors and Activators of N370S glucocerebrosidase as a Potential Chaperone Treatment of Gaucher Disease: Activity in Non-Mutant Spleen Homogenate Using a Red Fluorescent Substrate. The settings on record: red fluorogenic substrate GCase activity; series mostly up to 50.2 µM. An excerpt:
NIH Chemical Genomics Center [NCGC]
NIH Molecular Libraries Probe Production Centers Network [MLPCN]
Assay Submitter (PI): Wei Zheng
Glucocerebrosidase (GC) catalyzes the hydrolysis of beta-glucocerebroside to glucose and ceramide in lysosomes. Mutations in the glucocerebrosidase gene result in Gaucher disease, an autosomal recessive lysosomal storage disorder. Many of the mutations encountered in patients with Gaucher disease are missense alterations that may cause misfolding, decreased stability and/or mistrafficking of this lysosomal protein. […] These inhibitors include iminosugar analogs and three non-iminosugar inhibitors identified from a previous HTS of 62,000 compounds with the wild type recombinant enzyme. However, the enhancement of enzyme activity by the chaperone action of an enzyme inhibitor must be balanced against the direct inhibition of the enzyme. An enzyme activator could also function as a chaperone by binding to the enzyme and helping to correct its misfolding and mistrafficking. While activators for GC have not yet been identified, they may have better therapeutic potential than inhibitors. Therefore the discovery and development of chemical activators may provide a new strategy for the chaperone therapy.
We have optimized a new assay using N370S mutant GC derived from the spleen of a Gaucher patient. […] In addition, the MLPCN compound library has expanded, which increases the chance of finding new and better probes.
This confirmation assay tests for compound activity in spleen homogenate containing wildtype enzyme using an alternate resorufin-based substrate.
NCGC Assay Protocol Summary:
This is a fluorogenic enzyme assay with resorufin-beta-D-glucopyranoside as the substrate and wildtype glucocerebrosidase from human spleen homogenate as the enzyme preparation. Upon the hydrolysis of this fluorogenic substrate, the resulting product, […] which can be detected by a standard fluorescence plate reader. Data were normalized to the controls for basal activity (without enzyme) and 100% activity (with enzyme). The AC50 values were determined from concentration-response data modeled with the standard Hill equation.
Assay buffer: 50 mM citric acid (titrated with potassium phosphate to pH 5.0), 100 mM potassium chloride, 10 mM sodium chloride, 1 mM magnesium chloride, 0.01% Tween-20.
1536-well assay protocol:
(1) Add 2 ul/well of spleen homogenate (27 ug final)
(2) Add 23 nL compounds in DMSO solution. The final titration was 0.5 nM to 58 uM.
(3) Add 2 ul of substrate (1 mM final)
(4) Incubate at 37C for 40 min.
(5) Add 2 ul stop solution (1M NaOH and 1M Glycine mixture, pH 10)
(6) Detect the assay plate in a ViewLux plate reader (PerkinElmer) with Ex=365 nm and Em=440nm.
Keywords: Glucocerebrosidase, beta-glucosidase, Gaucher Disease, pharmacological chaperone, chaperone therapy, high throughput screening, glucocerebrosidase inhibitor, MLSMR, MLSCN, NIH Roadmap, qHTS and NCGC
As to `Cc1cccc(Nc2nc(NCCO)nc(N3CCCC3)n2)c1`, the Potency entry was “inactive”.
Under `CN(c1ccc(C(=O)Nc2nccs2)cc1)S(=O)(=O)c1ccccc1` stands 35500 nM (active).
In the case of `Cc1ccc(NC(=O)COc2ccccc2C(=O)Nc2ccccc2)cc1Cl`, the Potency entry is “inactive”.
As to `COc1ccccc1NC(=O)COc1ccccc1C(=O)Nc1ccccc1`, the Potency result was “inactive”.
Regarding `O=S(=O)(c1ccc(F)cc1)N1CCN(c2nc(-c3cccc(Br)c3)nc3ccccc23)CC1`, the Potency entry was “inactive”.
Next, `O=[N+]([O-])c1ccccc1S(=O)(=O)N1CCN(c2nc(-c3cccs3)nc3ccccc23)CC1`: 562 nM (active); `O=S(=O)(c1ccc2c(c1)OCCO2)N1CCN(c2nc(-c3ccccc3)nc3ccccc23)CC1`: 4470 nM (active).
Turning to `O=S(=O)(c1ccc(F)cc1)N1CCN(c2nc(-c3cccs3)nc3cc(Cl)ccc23)CC1`, the Potency result is “inactive”.
Next, `Cc1ccc(S(=O)(=O)Nc2ccc(C(=O)NCc3ccccc3)cc2)cc1`: “inactive”; `Cc1cc(C)n2ncc(C(=O)Nc3ccc(Cl)c(Cl)c3)c2n1`: “inactive”; `Cc1ccc(S(=O)(=O)N2CCN(c3nc(-c4ccc(F)cc4)nc4cc(Cl)ccc34)CC2)cc1`: “inactive”.
Under `COc1ccc(S(=O)(=O)N2CCN(c3nc(-c4cccs4)nc4ccccc34)CC2)cc1` stands 355 nM (active); under `Cc1cc(N2CCC(C)CC2)nc2ccc(NC(=O)C3CCC(C)CC3)cc12` (stereo not given), 5010 nM (active).
As to `Cc1ccc(S(=O)(=O)N2CCN(c3nc(-c4cccs4)nc4ccccc34)CC2)cc1`, the Potency was 316 nM (active).
Consider `O=C(CSc1nccc(-c2cccs2)n1)Nc1cccc(Cl)c1`, for which the Potency result was “inactive”.
Next, `N#Cc1ccccc1S(=O)(=O)N1CCN(c2nc(-c3cccs3)nc3ccccc23)CC1`: 1120 nM (active); `CCOC(=O)c1ccc(S(=O)(=O)N2CCN(c3nc(-c4cccs4)nc4ccccc34)CC2)cc1`: 794 nM (active).
In the case of `O=S(=O)(c1ccc2c(c1)OCCO2)N1CCN(c2nc(-c3cccs3)nc3ccccc23)CC1`, the Potency was 141 nM (active).
Regarding `CCc1cc(C(=O)N/N=C/c2c(C)[nH]c3ccccc23)cs1`, the Potency entry was “inactive”.
Next, `O=S(=O)(c1cccc(C(F)(F)F)c1)N1CCN(c2nc(-c3ccccc3)nc3ccccc23)CC1`: 8910 nM (active).
